# How the values were obtained:
# Assay in all cases: DAPPL (digital affinity profiling via proximity ligation, sequencing); 10 mM Tris-HCl pH 7.5, 50 mM NaCl, 1 mM DTT, 4% glycerol, room temperature, 30 min; GST-TFs on glutathione beads, 16-mer random dsDNA library, 0.1% formaldehyde crosslink after washing; high values mean tight binding
# [1] = target: T1, FEV (Homo sapiens, UniProt Q99581 1-238); settings: protein: recombinant; tags: N-terminal GST; dsDNA, one strand shown
# T1 sequence: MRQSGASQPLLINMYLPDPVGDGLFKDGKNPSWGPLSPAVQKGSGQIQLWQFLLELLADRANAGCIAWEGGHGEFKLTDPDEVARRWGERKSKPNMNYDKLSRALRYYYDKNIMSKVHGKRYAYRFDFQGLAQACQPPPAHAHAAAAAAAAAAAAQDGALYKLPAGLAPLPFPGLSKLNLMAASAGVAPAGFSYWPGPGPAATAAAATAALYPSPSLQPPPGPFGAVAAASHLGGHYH
# Procedure, shortened: (§1)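 Sequencing on an Illumina NextSeq500 followed washing, crosslinking with 0.1% formaldehyde, proximity ligation (BsaI/T4 ligase, 1 h, 37 °C) and PCR amplification of pools that had been incubated for 30 min at room temperature with 200 nmole of a random double-stranded 16-mer DNA library in Tris/NaCl/DTT/glycerol buffer. Each pool held DNA-barcoded human transcription factors, expressed in yeast as GST fusions and captured on glutathione beads, plus a tag-only sample. Binding signal is a hexamer's read frequency for a factor divided by its frequency in the tag-only sample.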
# [2] = target: ETV5 (Homo sapiens, UniProt P41161 1-510); settings: protein: recombinant; tags: N-terminal GST; dsDNA, one strand shown
# Chain of ETV5 (P41161 whole entry): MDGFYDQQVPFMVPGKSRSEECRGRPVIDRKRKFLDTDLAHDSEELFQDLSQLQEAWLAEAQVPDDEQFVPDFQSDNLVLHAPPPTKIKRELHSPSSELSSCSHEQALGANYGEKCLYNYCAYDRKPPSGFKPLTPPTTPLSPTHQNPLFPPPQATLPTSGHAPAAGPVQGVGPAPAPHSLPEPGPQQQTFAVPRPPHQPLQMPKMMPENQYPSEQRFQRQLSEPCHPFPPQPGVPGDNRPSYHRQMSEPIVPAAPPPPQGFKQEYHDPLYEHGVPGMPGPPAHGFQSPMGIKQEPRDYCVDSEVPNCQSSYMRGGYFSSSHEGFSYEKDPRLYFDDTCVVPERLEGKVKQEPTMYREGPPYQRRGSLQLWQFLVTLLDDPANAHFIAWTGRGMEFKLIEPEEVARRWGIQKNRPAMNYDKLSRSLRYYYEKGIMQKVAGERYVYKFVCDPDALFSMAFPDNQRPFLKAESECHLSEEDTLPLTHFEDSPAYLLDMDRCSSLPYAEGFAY
# Procedure, shortened: as §1
# [3] = target: HSF1 (Homo sapiens, UniProt Q00613 1-529); settings: protein: recombinant; tags: N-terminal GST; chain copies: 3; dsDNA, one strand shown
# Chain of HSF1 (Q00613 whole entry): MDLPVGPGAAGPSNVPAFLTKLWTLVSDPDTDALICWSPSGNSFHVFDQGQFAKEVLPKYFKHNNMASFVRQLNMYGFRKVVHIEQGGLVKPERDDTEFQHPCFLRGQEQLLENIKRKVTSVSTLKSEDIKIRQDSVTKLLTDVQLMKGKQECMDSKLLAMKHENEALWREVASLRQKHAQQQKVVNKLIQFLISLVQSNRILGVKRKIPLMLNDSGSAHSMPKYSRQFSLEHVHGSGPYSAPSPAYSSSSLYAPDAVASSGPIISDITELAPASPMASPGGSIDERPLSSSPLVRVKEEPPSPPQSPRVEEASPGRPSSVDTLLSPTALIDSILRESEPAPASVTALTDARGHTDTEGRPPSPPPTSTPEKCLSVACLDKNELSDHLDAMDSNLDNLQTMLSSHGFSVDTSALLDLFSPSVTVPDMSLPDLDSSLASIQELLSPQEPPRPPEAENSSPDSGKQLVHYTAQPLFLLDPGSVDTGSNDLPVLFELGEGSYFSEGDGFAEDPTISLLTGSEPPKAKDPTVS
# Procedure, shortened: as §1
# [4] = target: T2, SPIC (Homo sapiens, UniProt Q8N5J4 1-248); settings: protein: recombinant; tags: N-terminal GST; dsDNA, one strand shown
# T2 sequence: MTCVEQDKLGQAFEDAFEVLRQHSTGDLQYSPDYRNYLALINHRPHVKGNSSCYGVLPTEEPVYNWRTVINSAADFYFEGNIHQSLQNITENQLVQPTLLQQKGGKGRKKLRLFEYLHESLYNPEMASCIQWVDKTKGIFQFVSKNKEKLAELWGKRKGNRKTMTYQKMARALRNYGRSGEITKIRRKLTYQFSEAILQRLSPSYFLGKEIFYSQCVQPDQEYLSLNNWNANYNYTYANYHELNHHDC
# Procedure, shortened: as §1
# [5] = target: ELF4 (Homo sapiens, UniProt Q99607 1-663); settings: protein: recombinant; tags: N-terminal GST; dsDNA, one strand shown
# Chain of ELF4 (Q99607 whole entry): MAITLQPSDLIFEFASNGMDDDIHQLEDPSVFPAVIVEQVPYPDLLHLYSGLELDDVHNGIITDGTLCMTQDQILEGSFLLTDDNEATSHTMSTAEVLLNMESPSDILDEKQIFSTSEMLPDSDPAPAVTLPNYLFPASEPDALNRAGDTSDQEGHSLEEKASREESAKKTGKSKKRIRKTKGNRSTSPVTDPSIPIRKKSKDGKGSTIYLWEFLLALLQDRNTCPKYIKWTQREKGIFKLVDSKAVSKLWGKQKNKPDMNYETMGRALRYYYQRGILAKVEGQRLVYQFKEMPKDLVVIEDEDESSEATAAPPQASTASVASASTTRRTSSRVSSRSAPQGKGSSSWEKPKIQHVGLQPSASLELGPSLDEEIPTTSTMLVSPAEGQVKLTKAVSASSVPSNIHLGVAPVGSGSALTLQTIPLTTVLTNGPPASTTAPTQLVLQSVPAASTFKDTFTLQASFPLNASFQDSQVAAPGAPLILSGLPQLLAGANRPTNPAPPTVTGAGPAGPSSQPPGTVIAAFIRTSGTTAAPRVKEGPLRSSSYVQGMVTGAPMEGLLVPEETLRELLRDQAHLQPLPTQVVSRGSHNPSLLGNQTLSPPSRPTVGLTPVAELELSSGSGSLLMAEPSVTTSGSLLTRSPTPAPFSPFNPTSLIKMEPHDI
# Procedure, shortened: as §1
# [6] = target: T3, ELK4 (Homo sapiens, UniProt P28324-2 1-405); settings: protein: recombinant; tags: N-terminal GST; dsDNA, one strand shown
# T3 sequence: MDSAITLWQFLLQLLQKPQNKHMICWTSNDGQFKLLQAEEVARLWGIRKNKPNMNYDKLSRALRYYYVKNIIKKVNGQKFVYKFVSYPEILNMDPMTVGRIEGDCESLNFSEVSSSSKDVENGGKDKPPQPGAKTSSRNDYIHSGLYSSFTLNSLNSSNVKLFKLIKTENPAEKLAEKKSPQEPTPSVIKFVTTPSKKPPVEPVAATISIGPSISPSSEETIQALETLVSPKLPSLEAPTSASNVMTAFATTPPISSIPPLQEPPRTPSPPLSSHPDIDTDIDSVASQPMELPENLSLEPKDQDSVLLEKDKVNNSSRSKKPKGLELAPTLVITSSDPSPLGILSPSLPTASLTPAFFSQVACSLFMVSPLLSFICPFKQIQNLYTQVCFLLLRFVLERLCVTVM
# Procedure, shortened: as §1
# [7] = target: T4, ETV2 (Homo sapiens, UniProt O00321 1-342); settings: protein: recombinant; tags: N-terminal GST; dsDNA, one strand shown
# T4 sequence: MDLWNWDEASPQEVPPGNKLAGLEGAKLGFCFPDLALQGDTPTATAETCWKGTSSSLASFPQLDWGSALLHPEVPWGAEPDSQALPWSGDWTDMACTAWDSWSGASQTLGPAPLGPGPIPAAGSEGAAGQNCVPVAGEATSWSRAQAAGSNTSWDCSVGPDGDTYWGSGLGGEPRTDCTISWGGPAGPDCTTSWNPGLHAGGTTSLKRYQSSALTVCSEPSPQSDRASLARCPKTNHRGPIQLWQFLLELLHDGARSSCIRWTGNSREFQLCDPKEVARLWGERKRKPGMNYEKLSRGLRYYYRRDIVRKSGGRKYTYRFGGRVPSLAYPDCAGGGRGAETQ
# Procedure, shortened: as §1
# [8] = target: T5, ELF3 (Homo sapiens, UniProt P78545 1-371); settings: protein: recombinant; tags: N-terminal GST; dsDNA, one strand shown
# T5 sequence: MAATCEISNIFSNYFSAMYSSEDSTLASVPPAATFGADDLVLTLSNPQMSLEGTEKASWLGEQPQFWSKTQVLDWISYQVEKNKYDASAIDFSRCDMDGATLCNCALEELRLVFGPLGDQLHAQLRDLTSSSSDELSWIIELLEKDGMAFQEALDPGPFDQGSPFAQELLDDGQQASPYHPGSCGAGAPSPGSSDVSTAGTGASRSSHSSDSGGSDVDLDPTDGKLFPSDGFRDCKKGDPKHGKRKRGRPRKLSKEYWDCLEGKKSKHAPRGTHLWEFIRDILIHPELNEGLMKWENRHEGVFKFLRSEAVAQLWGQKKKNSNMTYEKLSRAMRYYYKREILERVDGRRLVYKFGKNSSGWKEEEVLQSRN
# Procedure, shortened: as §1
# [9] = target: CRX (Homo sapiens, UniProt O43186 1-299); settings: protein: recombinant; tags: N-terminal GST; dsDNA, one strand shown
# Chain of CRX (O43186 whole entry): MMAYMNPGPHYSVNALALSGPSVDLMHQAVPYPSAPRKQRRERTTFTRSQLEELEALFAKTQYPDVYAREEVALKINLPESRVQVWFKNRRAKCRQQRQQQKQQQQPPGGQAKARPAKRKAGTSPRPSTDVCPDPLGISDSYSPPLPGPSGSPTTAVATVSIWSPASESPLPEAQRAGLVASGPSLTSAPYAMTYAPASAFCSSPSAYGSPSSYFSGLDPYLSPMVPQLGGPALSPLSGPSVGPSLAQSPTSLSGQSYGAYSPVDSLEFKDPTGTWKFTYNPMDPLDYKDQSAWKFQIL
# Procedure, shortened: as §1
# [10] = target: ETV1 (Homo sapiens, UniProt P50549 1-477); settings: protein: recombinant; tags: N-terminal GST; dsDNA, one strand shown
# Chain of ETV1 (P50549 whole entry): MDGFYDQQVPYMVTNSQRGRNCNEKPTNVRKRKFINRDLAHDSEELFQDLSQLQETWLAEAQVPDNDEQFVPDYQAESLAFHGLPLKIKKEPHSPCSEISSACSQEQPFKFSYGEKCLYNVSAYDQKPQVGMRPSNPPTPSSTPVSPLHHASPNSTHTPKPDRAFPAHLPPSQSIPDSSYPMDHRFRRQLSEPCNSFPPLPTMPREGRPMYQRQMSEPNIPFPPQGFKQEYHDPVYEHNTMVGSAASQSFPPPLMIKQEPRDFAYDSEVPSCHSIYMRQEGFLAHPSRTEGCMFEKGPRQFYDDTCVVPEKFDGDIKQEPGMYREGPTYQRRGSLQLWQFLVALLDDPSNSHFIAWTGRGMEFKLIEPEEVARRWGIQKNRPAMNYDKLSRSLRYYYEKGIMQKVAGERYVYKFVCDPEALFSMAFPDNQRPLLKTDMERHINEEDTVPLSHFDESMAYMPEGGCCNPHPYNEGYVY
# Procedure, shortened: as §1
sequence,measurement,setting,value
TTCTGC,binding signal,[1],"1.39 fold enrichment (6-mer frequency, TF over GST control)"
same,binding signal,[2],"1.46 fold enrichment (6-mer frequency, TF over GST control)"
same,binding signal,[3],"1.57 fold enrichment (6-mer frequency, TF over GST control)"
same,binding signal,[4],"1.37 fold enrichment (6-mer frequency, TF over GST control)"
same,binding signal,[5],"1.52 fold enrichment (6-mer frequency, TF over GST control)"
same,binding signal,[6],"1.65 fold enrichment (6-mer frequency, TF over GST control)"
same,binding signal,[7],"1.26 fold enrichment (6-mer frequency, TF over GST control)"
same,binding signal,[8],"1.54 fold enrichment (6-mer frequency, TF over GST control)"
same,binding signal,[9],"1.36 fold enrichment (6-mer frequency, TF over GST control)"
same,binding signal,[10],"1.45 fold enrichment (6-mer frequency, TF over GST control)"
